# Test results: paper PMC7862700, “An all-to-all approach to the identification of sequence-specific readers for epigenetic DNA modifications on cytosine”
# Legend:
# Test in all cases: DAPPL (digital affinity profiling via proximity ligation, sequencing); 10 mM Tris-HCl pH 7.5, 50 mM NaCl, 1 mM DTT, 4% glycerol, room temperature, 30 min; GST-TFs on glutathione beads, 16-mer random dsDNA library, 0.1% formaldehyde crosslink after washing; high values mean tight binding
# FEV = target: T1, FEV (Homo sapiens, UniProt Q99581 1-238); details: protein: recombinant; tags: N-terminal GST; dsDNA, one strand shown
# T1 sequence: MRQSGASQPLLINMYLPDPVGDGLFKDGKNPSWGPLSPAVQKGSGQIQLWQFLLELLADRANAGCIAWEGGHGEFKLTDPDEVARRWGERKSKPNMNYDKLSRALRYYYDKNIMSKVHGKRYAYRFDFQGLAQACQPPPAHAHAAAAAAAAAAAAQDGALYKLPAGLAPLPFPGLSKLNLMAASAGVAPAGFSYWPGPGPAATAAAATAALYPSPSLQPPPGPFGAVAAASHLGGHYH
# Outline: (§1)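 Binding signal is given per hexamer as its read frequency for a factor divided by its frequency in the tag-only sample. GST-fused human transcription factors were expressed in yeast, captured on glutathione beads, barcoded with DNA and pooled with that sample, then incubated with 200 nmole of a 16-mer random double-stranded DNA library in Tris/NaCl/DTT/glycerol buffer for 30 min at room temperature. The pools were then washed, crosslinked, proximity-ligated, amplified by PCR and sequenced on an Illumina NextSeq500.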
# ETV5 = ETV5 (Homo sapiens, UniProt P41161 1-510); details: protein: recombinant; tags: N-terminal GST; dsDNA, one strand shown
# Outline: as §1
# HSF1 = HSF1 (Homo sapiens, UniProt Q00613 1-529); details: protein: recombinant; tags: N-terminal GST; chain copies: 3; dsDNA, one strand shown
# Outline: as §1
# SPIC = target: T2, SPIC (Homo sapiens, UniProt Q8N5J4 1-248); details: protein: recombinant; tags: N-terminal GST; dsDNA, one strand shown
# T2 sequence: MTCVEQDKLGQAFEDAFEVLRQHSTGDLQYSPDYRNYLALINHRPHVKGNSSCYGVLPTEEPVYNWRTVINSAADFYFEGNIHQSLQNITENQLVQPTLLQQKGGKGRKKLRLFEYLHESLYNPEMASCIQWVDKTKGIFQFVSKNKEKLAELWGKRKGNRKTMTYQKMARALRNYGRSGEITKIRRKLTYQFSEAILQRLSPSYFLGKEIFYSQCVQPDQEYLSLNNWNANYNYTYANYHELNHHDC
# Outline: as §1
# ELF4 = ELF4 (Homo sapiens, UniProt Q99607 1-663); details: protein: recombinant; tags: N-terminal GST; dsDNA, one strand shown
# Outline: as §1
# ELK4 = target: T3, ELK4 (Homo sapiens, UniProt P28324-2 1-405); details: protein: recombinant; tags: N-terminal GST; dsDNA, one strand shown
# T3 sequence: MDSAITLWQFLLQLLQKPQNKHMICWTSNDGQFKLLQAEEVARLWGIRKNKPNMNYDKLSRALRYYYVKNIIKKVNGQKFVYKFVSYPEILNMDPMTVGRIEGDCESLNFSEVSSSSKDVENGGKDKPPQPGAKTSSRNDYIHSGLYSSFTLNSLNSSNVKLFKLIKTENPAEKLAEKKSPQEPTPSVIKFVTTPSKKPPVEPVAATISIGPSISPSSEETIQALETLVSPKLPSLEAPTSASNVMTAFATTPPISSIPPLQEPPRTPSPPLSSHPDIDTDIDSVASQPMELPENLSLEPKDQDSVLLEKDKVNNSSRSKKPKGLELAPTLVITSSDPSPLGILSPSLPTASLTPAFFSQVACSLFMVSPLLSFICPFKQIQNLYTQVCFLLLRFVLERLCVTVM
# Outline: as §1
# ETV2 = target: T4, ETV2 (Homo sapiens, UniProt O00321 1-342); details: protein: recombinant; tags: N-terminal GST; dsDNA, one strand shown
# T4 sequence: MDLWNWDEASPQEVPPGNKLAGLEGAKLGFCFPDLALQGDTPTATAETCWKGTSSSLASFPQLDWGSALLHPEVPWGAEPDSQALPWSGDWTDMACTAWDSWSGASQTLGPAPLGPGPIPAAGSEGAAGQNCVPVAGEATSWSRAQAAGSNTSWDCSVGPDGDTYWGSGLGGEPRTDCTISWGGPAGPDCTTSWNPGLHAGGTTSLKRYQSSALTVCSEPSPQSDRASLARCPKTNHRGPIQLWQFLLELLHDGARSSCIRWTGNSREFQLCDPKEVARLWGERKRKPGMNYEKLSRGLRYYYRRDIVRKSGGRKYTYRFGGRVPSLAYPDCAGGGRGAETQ
# Outline: as §1
# ELF3 = target: T5, ELF3 (Homo sapiens, UniProt P78545 1-371); details: protein: recombinant; tags: N-terminal GST; dsDNA, one strand shown
# T5 sequence: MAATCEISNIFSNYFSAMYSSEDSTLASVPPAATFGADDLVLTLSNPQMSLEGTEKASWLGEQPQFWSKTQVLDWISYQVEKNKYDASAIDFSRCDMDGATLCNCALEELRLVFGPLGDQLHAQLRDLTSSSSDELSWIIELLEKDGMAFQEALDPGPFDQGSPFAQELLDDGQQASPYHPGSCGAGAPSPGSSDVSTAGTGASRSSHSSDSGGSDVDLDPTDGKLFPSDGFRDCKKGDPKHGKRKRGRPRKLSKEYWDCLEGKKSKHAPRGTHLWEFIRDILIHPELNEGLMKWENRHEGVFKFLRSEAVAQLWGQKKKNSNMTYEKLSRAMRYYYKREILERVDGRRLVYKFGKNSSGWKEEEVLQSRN
# Outline: as §1
# CRX = CRX (Homo sapiens, UniProt O43186 1-299); details: protein: recombinant; tags: N-terminal GST; dsDNA, one strand shown
# Outline: as §1
# ETV1 = ETV1 (Homo sapiens, UniProt P50549 1-477); details: protein: recombinant; tags: N-terminal GST; dsDNA, one strand shown
# Outline: as §1
# ERF = target: T6, ERF (Homo sapiens, UniProt P50548 1-548); details: protein: recombinant; tags: N-terminal GST; dsDNA, one strand shown
# T6 sequence: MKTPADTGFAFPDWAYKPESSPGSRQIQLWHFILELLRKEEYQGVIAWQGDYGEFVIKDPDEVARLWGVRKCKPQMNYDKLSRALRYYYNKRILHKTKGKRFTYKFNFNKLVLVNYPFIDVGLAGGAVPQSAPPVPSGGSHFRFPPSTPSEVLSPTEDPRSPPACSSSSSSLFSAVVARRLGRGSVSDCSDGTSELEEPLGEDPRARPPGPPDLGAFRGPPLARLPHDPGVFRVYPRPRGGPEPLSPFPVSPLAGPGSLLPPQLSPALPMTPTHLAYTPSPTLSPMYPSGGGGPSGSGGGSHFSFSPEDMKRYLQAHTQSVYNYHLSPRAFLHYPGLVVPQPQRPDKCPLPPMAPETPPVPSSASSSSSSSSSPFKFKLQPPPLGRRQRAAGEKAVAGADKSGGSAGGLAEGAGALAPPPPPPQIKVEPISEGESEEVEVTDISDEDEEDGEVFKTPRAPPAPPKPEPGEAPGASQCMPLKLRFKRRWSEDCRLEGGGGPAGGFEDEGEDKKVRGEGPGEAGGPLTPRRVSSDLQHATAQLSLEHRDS
# Outline: as §1
# ETV3L = target: T7, ETV3L (Homo sapiens, UniProt Q6ZN32 1-361); details: protein: recombinant; tags: N-terminal GST; dsDNA, one strand shown
# T7 sequence: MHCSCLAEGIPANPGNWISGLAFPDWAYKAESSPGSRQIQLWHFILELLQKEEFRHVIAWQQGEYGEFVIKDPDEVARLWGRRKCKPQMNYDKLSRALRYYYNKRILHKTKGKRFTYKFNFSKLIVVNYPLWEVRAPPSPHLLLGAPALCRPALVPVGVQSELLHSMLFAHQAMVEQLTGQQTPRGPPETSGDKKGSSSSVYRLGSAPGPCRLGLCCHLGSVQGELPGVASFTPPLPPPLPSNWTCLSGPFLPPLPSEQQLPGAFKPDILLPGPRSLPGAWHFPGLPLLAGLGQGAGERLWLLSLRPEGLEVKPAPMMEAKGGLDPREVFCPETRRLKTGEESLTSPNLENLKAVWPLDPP
# Outline: as §1
# ETS2 = target: T8, ETS2 (Homo sapiens, UniProt P15036 1-469); details: protein: recombinant; tags: N-terminal GST; dsDNA, one strand shown
# T8 sequence: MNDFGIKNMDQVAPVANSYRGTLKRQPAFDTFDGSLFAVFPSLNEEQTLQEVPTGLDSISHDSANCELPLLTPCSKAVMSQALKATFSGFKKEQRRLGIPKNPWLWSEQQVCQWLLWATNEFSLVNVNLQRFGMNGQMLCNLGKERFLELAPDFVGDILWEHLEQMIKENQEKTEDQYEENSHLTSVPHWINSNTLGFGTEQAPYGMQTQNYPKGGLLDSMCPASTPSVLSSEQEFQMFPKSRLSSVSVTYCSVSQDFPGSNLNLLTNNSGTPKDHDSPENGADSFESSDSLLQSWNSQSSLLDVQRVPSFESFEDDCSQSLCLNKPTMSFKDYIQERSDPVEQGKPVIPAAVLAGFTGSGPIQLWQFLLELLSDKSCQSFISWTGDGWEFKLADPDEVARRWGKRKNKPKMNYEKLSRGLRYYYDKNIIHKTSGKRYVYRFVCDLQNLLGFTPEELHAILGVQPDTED
# Outline: as §1
# SPDEF = target: T9, SPDEF (Homo sapiens, UniProt O95238 1-335); details: protein: recombinant; tags: N-terminal GST; dsDNA, one strand shown
# T9 sequence: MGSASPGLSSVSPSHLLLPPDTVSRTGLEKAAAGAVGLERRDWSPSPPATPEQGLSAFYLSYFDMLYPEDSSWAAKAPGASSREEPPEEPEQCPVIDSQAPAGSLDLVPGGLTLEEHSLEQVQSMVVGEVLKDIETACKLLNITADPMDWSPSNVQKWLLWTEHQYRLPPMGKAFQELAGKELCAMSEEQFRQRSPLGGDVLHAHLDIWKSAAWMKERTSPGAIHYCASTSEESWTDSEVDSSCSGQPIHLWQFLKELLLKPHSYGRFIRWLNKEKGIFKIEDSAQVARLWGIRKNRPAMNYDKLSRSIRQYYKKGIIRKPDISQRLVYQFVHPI
# Outline: as §1
# ETV7 = target: T10, ETV7 (Homo sapiens, UniProt Q9Y603 1-341); details: protein: recombinant; tags: N-terminal GST; dsDNA, one strand shown
# T10 sequence: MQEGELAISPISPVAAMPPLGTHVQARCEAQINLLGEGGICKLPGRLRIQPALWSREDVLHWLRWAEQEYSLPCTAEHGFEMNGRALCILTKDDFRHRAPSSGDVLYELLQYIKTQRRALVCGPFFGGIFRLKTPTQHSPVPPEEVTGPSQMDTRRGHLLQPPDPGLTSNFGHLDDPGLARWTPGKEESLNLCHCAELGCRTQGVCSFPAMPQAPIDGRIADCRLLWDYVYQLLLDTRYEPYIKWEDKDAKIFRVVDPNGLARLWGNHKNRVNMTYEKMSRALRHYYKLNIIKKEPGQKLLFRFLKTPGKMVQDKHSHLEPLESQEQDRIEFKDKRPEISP
# Outline: as §1
# ELF5 = target: T11, ELF5 (Homo sapiens, UniProt Q9UKW6-2 1-255); details: protein: recombinant; tags: N-terminal GST; dsDNA, one strand shown
# T11 sequence: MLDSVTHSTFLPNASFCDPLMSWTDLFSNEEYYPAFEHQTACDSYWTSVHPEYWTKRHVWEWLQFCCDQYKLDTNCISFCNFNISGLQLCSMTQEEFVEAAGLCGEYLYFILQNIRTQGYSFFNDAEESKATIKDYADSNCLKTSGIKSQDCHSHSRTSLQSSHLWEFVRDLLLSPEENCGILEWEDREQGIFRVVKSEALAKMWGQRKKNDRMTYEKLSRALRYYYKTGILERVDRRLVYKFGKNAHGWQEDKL
# Outline: as §1
# ETV3 = target: T12, ETV3 (Homo sapiens, UniProt P41162-2 1-143); details: protein: recombinant; tags: N-terminal GST; dsDNA, one strand shown
# T12 sequence: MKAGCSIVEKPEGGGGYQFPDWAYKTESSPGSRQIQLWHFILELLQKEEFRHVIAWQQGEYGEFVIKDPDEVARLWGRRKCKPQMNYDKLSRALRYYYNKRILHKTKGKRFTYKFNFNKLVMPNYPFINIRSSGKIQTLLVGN
# Outline: as §1
# ETV6 = ETV6 (Homo sapiens, UniProt P41212 1-452); details: protein: recombinant; tags: N-terminal GST; dsDNA, one strand shown
# Outline: as §1
# ETV5, sequence (P41161 whole entry): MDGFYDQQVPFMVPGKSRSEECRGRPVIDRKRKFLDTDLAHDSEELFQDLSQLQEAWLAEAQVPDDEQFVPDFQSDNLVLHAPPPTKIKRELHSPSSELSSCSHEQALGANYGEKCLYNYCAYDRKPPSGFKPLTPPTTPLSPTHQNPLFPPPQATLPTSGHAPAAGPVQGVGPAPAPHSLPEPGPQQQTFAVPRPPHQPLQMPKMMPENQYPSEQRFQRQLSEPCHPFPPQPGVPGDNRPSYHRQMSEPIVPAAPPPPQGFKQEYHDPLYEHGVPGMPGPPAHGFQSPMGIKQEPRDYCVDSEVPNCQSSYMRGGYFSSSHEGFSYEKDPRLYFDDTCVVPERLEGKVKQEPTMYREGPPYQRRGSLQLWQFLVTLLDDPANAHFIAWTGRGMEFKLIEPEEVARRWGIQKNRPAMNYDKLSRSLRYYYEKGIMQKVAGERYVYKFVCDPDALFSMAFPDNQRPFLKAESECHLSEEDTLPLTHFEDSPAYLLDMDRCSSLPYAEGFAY
# HSF1, sequence (Q00613 whole entry): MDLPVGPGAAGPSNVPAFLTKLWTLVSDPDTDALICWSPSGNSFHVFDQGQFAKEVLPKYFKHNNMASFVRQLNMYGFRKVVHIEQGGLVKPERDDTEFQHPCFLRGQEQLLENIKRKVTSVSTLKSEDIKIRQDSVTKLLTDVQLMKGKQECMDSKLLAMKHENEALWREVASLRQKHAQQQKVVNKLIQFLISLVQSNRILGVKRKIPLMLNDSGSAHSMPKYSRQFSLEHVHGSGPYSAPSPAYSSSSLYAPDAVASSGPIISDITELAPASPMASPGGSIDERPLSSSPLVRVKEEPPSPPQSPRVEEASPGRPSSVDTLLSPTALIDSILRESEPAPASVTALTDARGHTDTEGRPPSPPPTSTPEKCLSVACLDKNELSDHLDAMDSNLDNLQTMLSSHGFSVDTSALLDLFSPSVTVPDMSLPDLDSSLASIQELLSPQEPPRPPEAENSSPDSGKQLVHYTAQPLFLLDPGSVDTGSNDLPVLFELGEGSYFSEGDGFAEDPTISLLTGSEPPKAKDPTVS
# ETV6, sequence (P41212 whole entry): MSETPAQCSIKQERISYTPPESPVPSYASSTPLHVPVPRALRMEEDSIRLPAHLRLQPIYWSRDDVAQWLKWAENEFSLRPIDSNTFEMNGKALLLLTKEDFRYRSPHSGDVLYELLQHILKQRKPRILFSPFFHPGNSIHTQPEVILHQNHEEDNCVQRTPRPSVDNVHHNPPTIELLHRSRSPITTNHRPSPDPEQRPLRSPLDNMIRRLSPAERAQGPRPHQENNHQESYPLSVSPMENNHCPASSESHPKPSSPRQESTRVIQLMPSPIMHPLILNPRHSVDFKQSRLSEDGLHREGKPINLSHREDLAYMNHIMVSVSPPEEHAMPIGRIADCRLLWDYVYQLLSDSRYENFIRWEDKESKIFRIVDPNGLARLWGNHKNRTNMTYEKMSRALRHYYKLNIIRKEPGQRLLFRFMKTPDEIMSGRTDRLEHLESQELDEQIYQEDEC
# ELF4, sequence (Q99607 whole entry): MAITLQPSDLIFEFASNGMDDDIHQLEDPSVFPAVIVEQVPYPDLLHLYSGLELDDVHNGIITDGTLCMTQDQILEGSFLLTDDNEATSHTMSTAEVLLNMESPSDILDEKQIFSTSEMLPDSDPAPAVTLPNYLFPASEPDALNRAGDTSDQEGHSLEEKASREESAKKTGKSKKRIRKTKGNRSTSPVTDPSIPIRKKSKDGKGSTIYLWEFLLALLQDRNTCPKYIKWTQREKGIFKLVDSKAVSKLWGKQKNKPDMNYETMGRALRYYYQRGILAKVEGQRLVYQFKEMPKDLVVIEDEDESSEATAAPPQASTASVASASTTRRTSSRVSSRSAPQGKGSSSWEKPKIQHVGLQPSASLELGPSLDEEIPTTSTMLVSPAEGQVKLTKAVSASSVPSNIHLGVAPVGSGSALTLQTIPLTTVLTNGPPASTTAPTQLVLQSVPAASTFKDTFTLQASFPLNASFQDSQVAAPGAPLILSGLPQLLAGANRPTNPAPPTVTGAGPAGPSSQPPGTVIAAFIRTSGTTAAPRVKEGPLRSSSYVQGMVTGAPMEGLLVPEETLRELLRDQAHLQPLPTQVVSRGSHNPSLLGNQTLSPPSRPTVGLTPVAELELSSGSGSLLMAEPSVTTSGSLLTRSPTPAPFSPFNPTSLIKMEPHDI
# CRX, sequence (O43186 whole entry): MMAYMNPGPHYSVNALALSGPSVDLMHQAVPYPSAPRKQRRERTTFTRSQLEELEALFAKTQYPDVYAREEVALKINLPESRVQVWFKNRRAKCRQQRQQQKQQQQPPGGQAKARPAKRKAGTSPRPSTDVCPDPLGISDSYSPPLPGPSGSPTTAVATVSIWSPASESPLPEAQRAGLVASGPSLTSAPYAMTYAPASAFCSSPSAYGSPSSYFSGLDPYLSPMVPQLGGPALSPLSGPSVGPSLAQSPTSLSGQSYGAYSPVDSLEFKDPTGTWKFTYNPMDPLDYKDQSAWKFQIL
# ETV1, sequence (P50549 whole entry): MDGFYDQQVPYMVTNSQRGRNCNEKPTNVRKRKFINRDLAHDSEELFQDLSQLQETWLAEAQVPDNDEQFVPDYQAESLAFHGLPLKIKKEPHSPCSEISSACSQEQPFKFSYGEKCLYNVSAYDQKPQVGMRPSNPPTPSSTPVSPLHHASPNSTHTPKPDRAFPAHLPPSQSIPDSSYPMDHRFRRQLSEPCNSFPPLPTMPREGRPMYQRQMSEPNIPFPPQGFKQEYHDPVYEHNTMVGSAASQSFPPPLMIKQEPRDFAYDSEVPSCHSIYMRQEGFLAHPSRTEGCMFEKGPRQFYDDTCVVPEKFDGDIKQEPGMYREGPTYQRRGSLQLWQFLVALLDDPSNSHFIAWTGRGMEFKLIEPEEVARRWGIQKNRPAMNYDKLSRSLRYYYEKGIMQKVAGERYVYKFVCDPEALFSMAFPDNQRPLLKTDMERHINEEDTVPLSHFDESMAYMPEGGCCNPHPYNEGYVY
sequence,measurement,setting,value
CTATAA,binding signal,FEV,"1.16 fold enrichment (6-mer frequency, TF over GST control)"
same,binding signal,ETV5,"1.23 fold enrichment (6-mer frequency, TF over GST control)"
same,binding signal,HSF1,"1.51 fold enrichment (6-mer frequency, TF over GST control)"
same,binding signal,SPIC,"1.35 fold enrichment (6-mer frequency, TF over GST control)"
same,binding signal,ELF4,"1.26 fold enrichment (6-mer frequency, TF over GST control)"
same,binding signal,ELK4,"1.36 fold enrichment (6-mer frequency, TF over GST control)"
same,binding signal,ETV2,"1.15 fold enrichment (6-mer frequency, TF over GST control)"
same,binding signal,ELF3,"1.25 fold enrichment (6-mer frequency, TF over GST control)"
same,binding signal,CRX,"1.83 fold enrichment (6-mer frequency, TF over GST control)"
same,binding signal,ETV1,"1.2 fold enrichment (6-mer frequency, TF over GST control)"
same,binding signal,ERF,"1.29 fold enrichment (6-mer frequency, TF over GST control)"
same,binding signal,ETV3L,"1.14 fold enrichment (6-mer frequency, TF over GST control)"
same,binding signal,ETS2,"1.28 fold enrichment (6-mer frequency, TF over GST control)"
same,binding signal,SPDEF,"1.34 fold enrichment (6-mer frequency, TF over GST control)"
same,binding signal,ETV7,"1.22 fold enrichment (6-mer frequency, TF over GST control)"
same,binding signal,ELF5,"1.2 fold enrichment (6-mer frequency, TF over GST control)"
same,binding signal,ETV3,"1.14 fold enrichment (6-mer frequency, TF over GST control)"
same,binding signal,ETV6,"1.16 fold enrichment (6-mer frequency, TF over GST control)"
